Laboratory results: the supplement of paper PMC4206461

These molecules were tested on Pseudomonas aeruginosa PA14 dppBCDF deletion mutant (assay: respiration area under curve with compound as sole nitrogen source, 24 h (OmniLog AUC (arbitrary units)); higher = more respiration / better utilisation as nitrogen source, active = 2000 or more; extreme values may be limits of the assay).
Procedure: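 Biolog Phenotype MicroArray plates PM6-PM8: each di/tripeptide is the sole nitrogen source. Tetrazolium reduction was read in the OmniLog every 15 min for 24 h at 37°C and summarised as area under the respiration curve (arbitrary units). Values below 2000 count as no respiration. Strain is the dipeptide ABC transporter deletion mutant.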

Respiration area under curve, inactive:
CC(C)C(N)C(=O)NC(CO)C(=O)O (stereo not given) (plate: PM8) 844
CC[C@H](C)[C@H](N)C(=O)N[C@@H](CCSC)C(=O)O (plate: PM6) 0
C[C@@H](NC(=O)CN)C(=O)O (plate: PM8) 0
CC(C)[C@H](NC(=O)[C@@H](N)CC(=O)O)C(=O)O (plate: PM6) 524
N[C@@H](Cc1ccc(O)cc1)C(=O)N[C@@H](Cc1c[nH]c2ccccc12)C(=O)O (plate: PM7) 1770
CC(C)C[C@H](NC(=O)[C@@H](C)N)C(=O)O (plate: PM8) 0
O=C(O)[C@@H]1CCCN1C(=O)[C@@H]1CCCN1 (plate: PM7) 0
CC[C@H](C)[C@H](N)C(=O)N[C@H](C(=O)O)[C@@H](C)CC (plate: PM6) 0
CC(C)C[C@@H](N)C(=O)NCC(=O)O (plate: PM8) 0
CC(C)C[C@@H](N)C(=O)N[C@H](CC(C)C)C(=O)O (plate: PM8) 0
CC(C)CC(N)C(=O)NC(CC(=O)O)C(=O)O (stereo not given) (plate: PM6) 735
CC(C)[C@H](N)C(=O)NCC(=O)O (plate: PM7) 47.8
CC[C@H](C)[C@H](N)C(=O)NCC(=O)O (plate: PM6) 0
O=C(O)[C@H](Cc1c[nH]c2ccccc12)NC(=O)[C@@H]1CCCN1 (plate: PM8) 358
C[C@H](O)[C@@H](NC(=O)CN)C(=O)O (plate: PM8) 0
CSCCC(NC(=O)C(N)CC(C)C)C(=O)O (stereo not given) (plate: PM6) 686
CC(C)C[C@H](NC(=O)[C@@H](N)[C@@H](C)O)C(=O)O (plate: PM7) 1070
C[C@@H](O)[C@H](N)C(=O)N1CCC[C@H]1C(=O)O (plate: PM7) 0
CC(C)C[C@H](NC(=O)CN)C(=O)O (plate: PM6) 0
CSCC[C@H](N)C(=O)N[C@@H](CCC(=O)O)C(=O)O (plate: PM7) 0
N[C@@H](CCC(=O)O)C(=O)N[C@@H](CC(=O)O)C(=O)O (plate: PM6) 0
C[C@H](NC(=O)CN)C(=O)O (plate: PM6) 48.2
CC(C)C[C@H](NC(=O)[C@@H](N)Cc1c[nH]c2ccccc12)C(=O)O (plate: PM7) 1830
N[C@@H](CCC(=O)O)C(=O)N[C@@H](CCC(=O)O)C(=O)O (plate: PM6) 0
N[C@@H](CO)C(=O)N[C@@H](CO)C(=O)O (plate: PM7) 988
NCC(=O)N[C@@H](CC(=O)O)C(=O)O (plate: PM8) 6.75
O=C(O)CC(NC(=O)C1CCCN1)C(=O)O (stereo not given) (plate: PM7) 0
O=C(O)CC[C@H](NC(=O)[C@@H]1CCCN1)C(=O)O (plate: PM8) 0

Respiration area under curve, active:
N[C@@H](Cc1ccccc1)C(=O)N[C@@H](Cc1ccccc1)C(=O)O (plate: PM7) 2740
N[C@@H](Cc1ccc(O)cc1)C(=O)N[C@@H](Cc1ccc(O)cc1)C(=O)O (plate: PM7) 4900
C[C@H](N)C(=O)N[C@@H](Cc1c[nH]c2ccccc12)C(=O)O (plate: PM6) 3230
CC(C)C[C@H](N)C(=O)N[C@@H](Cc1ccccc1)C(=O)O (plate: PM6) 3930
NC(N)=NCCC[C@H](N)C(=O)N[C@@H](CCC(=O)O)C(=O)O (plate: PM6) 8810
NC(=O)CC[C@H](NC(=O)[C@@H](N)CCC(N)=O)C(=O)O (plate: PM6) 4130
C[C@H](N)C(=O)N[C@@H](Cc1ccc(O)cc1)C(=O)O (plate: PM6) 4510
CC(C)C[C@H](N)C(=O)N[C@@H](CCCN=C(N)N)C(=O)O (plate: PM6) 8540
CC[C@H](C)[C@H](NC(=O)[C@@H](N)CC(C)C)C(=O)O (plate: PM6) 3260
CC(C)[C@H](N)C(=O)N[C@@H](Cc1ccc(O)cc1)C(=O)N[C@H](C(=O)O)C(C)C (plate: PM8) 5710
NC(=O)C[C@H](NC(=O)[C@@H](N)CO)C(=O)O (plate: PM8) 10400
C[C@H](N)C(=O)N[C@@H](CCCN=C(N)N)C(=O)O (plate: PM6) 9770
